Screening results (PubChem)
Sampled rows, rich in hits. Any-hit rate of the full collection: about 0.69%.
UBC9 SUMO inh – blocks human SUMOylation mediated by UBC9; HTRF SUMOylation assay, SAE1/SAE2 + UBC9, in vitro; inhibition, % at 35 µM; 290,000 compounds, 0.36% hits; in the data active = inhibition above about 50%, passing the limit was not always enough
PERK inhibitor – inhibitors of human PERK kinase. Q9NZJ5. CHO PERK-DD fusion, SEAP luminescence translation reporter. inhibition, % at 5.6 µM. 220,000 compounds, 0.17% hits;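 active = inhibition above the mean inhibition of all tested compounds plus 3 SD, set separately per screening campaign, cut at about 2.9% in these data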;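 also: PERK kinase domain activated by AP20187 dimerizer at 100 nM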
p97 ATPase inh – blocks human p97 ATPase activity; P55072; recombinant p97 ATPase, Kinase-Glo ATP luminescence, 3 h; inhibition, % at 8 µM; 220,000 compounds, 0.42% hits; AID 1481; in the data active = inhibition above about 15%
Target sequence (P55072 whole entry, looked up): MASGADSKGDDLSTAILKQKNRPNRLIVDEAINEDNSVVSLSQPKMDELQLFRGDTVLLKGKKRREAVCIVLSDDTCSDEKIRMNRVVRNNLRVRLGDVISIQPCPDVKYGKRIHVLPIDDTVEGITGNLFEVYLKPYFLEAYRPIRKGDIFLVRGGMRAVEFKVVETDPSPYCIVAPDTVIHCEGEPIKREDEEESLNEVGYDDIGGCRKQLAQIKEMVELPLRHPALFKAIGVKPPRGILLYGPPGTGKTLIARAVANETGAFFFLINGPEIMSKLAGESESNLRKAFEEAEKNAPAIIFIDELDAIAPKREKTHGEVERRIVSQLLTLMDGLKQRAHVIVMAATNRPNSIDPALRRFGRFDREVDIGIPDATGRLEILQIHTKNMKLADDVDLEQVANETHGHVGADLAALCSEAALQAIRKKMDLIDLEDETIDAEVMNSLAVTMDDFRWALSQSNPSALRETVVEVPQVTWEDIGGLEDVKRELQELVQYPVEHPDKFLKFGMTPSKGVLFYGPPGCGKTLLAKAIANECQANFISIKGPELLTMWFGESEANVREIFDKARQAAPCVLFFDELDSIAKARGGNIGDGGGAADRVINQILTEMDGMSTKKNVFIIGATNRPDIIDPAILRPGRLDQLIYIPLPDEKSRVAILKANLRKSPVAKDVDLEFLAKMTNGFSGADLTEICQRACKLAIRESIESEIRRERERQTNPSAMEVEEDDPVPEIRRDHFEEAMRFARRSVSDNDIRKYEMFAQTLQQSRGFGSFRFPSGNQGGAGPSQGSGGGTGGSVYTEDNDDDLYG
DTT redox prof – compounds producing H2O2 with reducing agent – biochemical, NIH compound library profiling, artefact control for MLSCN library redox annotation, primary screen. DTT-dependent redox cycling H2O2, phenol red/HRP absorbance; 100% = 100 µM peroxide control, 0% = buffer. activation, % at 10 µM. 200,000 compounds, 0.03% hits;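 active = activation of at least 50% relative to the plate's high and low controls in the primary single-dose screen; inactive = activation below 50%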;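 also: compound incubated with DTT at 0.8 mM final as the reducing agent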
Numbers stand for hits; – = inactive; ? = inconclusive; · = no result shown; ! = not active in a repeat.

SMILES | UBC9 SUMO inh | PERK inhibitor | p97 ATPase inh | DTT redox prof
O=C(Nc1cccc(Cl)c1)Nc1nnc(-c2ccncc2)s1 | 55.9 | – | – | –
Cc1cc(C(=O)OCC(=O)NC2CCCCC2)c(C)o1 | – | – | – | 50.8
COC(=O)C1CN(C(=O)C(C)Oc2ccccc2F)c2ccccc2O1 (stereo not given) | – | · | · | ·
Cc1cc(N=Nc2c(O)c3ccccc3[nH]c2=O)ccc1N=Nc1ccc(C(=O)N(C)C)cc1 | – | – | – | ·
O=[N+]([O-])c1cc(CN2CCOCC2)c2cccnc2c1O | 89 | – | – | –
Cc1ccc(S(=O)(=O)/N=C2/NC(=O)/C(=C/c3ccc(Br)o3)S2)cc1 | – | – | – | –
COC(=O)C(N)Cc1ccc(O)c(O)c1 (stereo not given) | – | – | – | –
COc1ccc(CN(C(=O)c2snc(C(N)=O)c2N)C(C(=O)NC2CCCC2)c2ccco2)cc1 (stereo not given) | – | · | · | ·
Cc1nc(C)c(-c2ccc(SCC(=O)Nc3cccc(Cl)c3)nn2)s1 | – | · | · | ·
Cc1ccc(NC(=O)Nc2ccno2)cc1 | 72 | – | – | ·
COc1ccc(OC)c(-c2c3cc(O)c(=O)cc-3oc3cc(O)c(O)cc23)c1 | ? | – | 21.7 | –
O=c1ccc2cc3c4c(c2o1)CCCN4CCC3 | – | – | – | –
CNC(=O)NC(=O)C(OC(=O)CCNS(=O)(=O)c1ccccc1)c1ccccc1 (stereo not given) | – | · | · | ·
S=C(Nc1cccnc1)Nc1cccc2cnccc12 | 97.2 | – | – | –
COC(=O)N/N=C/c1ccc(OC(=O)/C=C/c2ccco2)cc1 | – | 2.9 | – | ·
O=C(O)c1cccnc1SCc1cn2cc(Cl)ccc2n1 | – | 3.0 | – | ·
Cc1nc(NC(=O)CSc2nnc(-c3ccncc3)n2C)sc1C | – | · | · | ·
CC(=O)C1C(c2ccco2)c2c(noc2C)CC1(C)O (stereo not given) | – | 3.0 | – | –
CCc1ccc(-c2nc(CS(=O)CC(=O)NC3CCCCCC3)c(C)o2)cc1 (stereo not given) | – | · | · | ·
Cc1cc2nc3c(=O)n(CCc4ccccc4)c(=O)[nH]c3nc2cc1N | – | – | – | ·
COc1ccc(-c2nc(SCC(=O)Nc3cc(C)on3)n[nH]2)cc1 | 50 | – | – | –
O=C(O)Cn1cnc2c(=S)nc[nH]c21 | – | 3.7 | – | ·
CCCCN1C(=O)C(NC(C)=O)c2cc(Br)ccc21 (stereo not given) | – | – | – | –
CN(CCC#N)C(=O)COC(=O)c1c2c(nc3ccccc13)/C(=C/c1ccco1)CC2 | 53 | – | – | –
COc1ccc(OCCC(=O)OCC(=O)Nc2cccc(S(=O)(=O)N3CCOCC3)c2)cc1 | – | 3.3 | – | –
SMILES | UBC9 SUMO inh | PERK inhibitor | p97 ATPase inh | DTT redox prof
COc1ccc(NC(=O)C(=O)N/N=C\c2ccc(CNC(=O)C(=O)Nc3ccc(C)c(C)c3)o2)c(OC)c1 | 58.0 | · | · | ·
N#C/C(=C\c1coc2ccccc2c1=O)C(N)=S | – | – | – | –
CCN(C(=S)Nc1cccnc1)c1cccc2ccccc12 | 99.5 | – | – | –
O=C(CSc1nnc(Cn2c(=O)sc3ccccc32)n1-c1ccccc1)Nc1nccs1 | – | – | 15 | –
O=C(CN1C(=O)/C(=C/c2ccco2)SC1=S)Nc1ccc(O)c(C(=O)O)c1 | 50.8 | · | · | ·
Nc1ccc2c(c1)nnn2-c1ccccc1 | – | – | – | ·
O=[N+]([O-])c1cc(Cl)c(O)c2ncccc12 | 59 | – | – | –
COc1cc(-c2noc(C)c2/C=C/c2ccc(OC(C)=O)cc2)cc(OC)c1OC | – | · | · | ·
Cc1ccc(C(=O)OCC(=O)NC2CCCCC2)o1 | – | · | · | ·
CC(NC(=O)OC(C)(C)C)C(=O)Oc1ccc2ccc(=O)oc2c1 (stereo not given) | 52.0 | – | – | –
COC1(NC(=O)c2ccccc2)C(C)=CC(=O)C=C1C | – | – | – | –
O=C(Oc1ccccc1C(=S)N1CCOCC1)c1cccc([N+](=O)[O-])c1 | – | · | · | ·
O=C(c1cccn2c(=O)c3cc(Cl)ccc3nc12)N1CCOCC1 | 52 | – | – | –
CCOC(=O)c1ncn2c1CN(C)C(=O)c1cc(F)ccc1-2 | – | 3.1! | – | –
CC(C(=O)Nc1ccc(C(=O)O)c(O)c1)N1C(=O)/C(=C\c2ccco2)SC1=S (stereo not given) | 57.0 | · | · | ·
Cc1cc(=O)n2nc(N3CCCC(C(=O)NC4CCCCC4C)C3)sc2n1 (stereo not given) | – | · | · | ·
COc1cccc(CN2CCNC(=O)C2CC(=O)NCc2cn3ccccc3n2)c1OC (stereo not given) | – | 3.0 | – | –
O=C(CSc1nnc(-c2cccs2)n1-c1cccc(Cl)c1)c1cccc2c1OCCO2 | – | – | – | –
O=C1NC(=S)S/C1=C\c1cc2ccccc2nc1N1CCCCC1 | 55.2 | – | – | ·
COc1cccc(NC(=S)Nc2cccc3ccccc23)c1 | – | · | · | ·
N#C/C(=C\c1coc2ccc(O)cc2c1=O)C(=O)Nc1nc2ccccc2s1 | – | – | 43 | ·
Cn1nccc1NC(=O)Nc1cccc(Cl)c1 | 58.7 | – | – | ·
COc1ccccc1NC(=S)Nc1cccc2cnccc12 | 51.2 | – | – | –
CC(C)C(=O)NC(=S)Nc1ccccn1 | – | – | 20 | –
Clc1cccc(Cl)c1C1Nc2cccc3cccc(c23)N1 | 56 | · | · | ·
SMILES | UBC9 SUMO inh | PERK inhibitor | p97 ATPase inh | DTT redox prof
COc1ccc(CNC(=O)C2CCN(C(=O)c3csc(Nc4ccc(C)cc4)n3)CC2)cc1 | – | · | · | ·
O=C(O)c1ccccc1NSc1ccccc1[N+](=O)[O-] | – | – | – | –
Nc1ccc2nn(-c3cccc4ccccc34)nc2c1 | 57.5 | – | – | –
Cc1ccc(CN(Cc2ccccn2)C(=O)Nc2c(F)cccc2F)cc1 | – | · | · | ·
CCc1nnc(NC(=O)CSc2nnc(-c3ccncc3)n2C)s1 | – | 3.3 | – | –
COc1cc(/C=C2\CC/C(=C\c3cc(OC)c(O)c(OC)c3)C2=O)cc(OC)c1O | – | – | 19.4 | –
Cc1ccc(NC(=O)Nc2ncccc2C)cc1 | – | – | – | –
COc1cc(OC)cc(C(=O)NC(=S)Nc2cccnc2)c1 | – | – | – | –
CC(=O)NC1C(=O)N(CCN2CCOCC2)c2ccc(C)cc21 (stereo not given) | 81 | · | · | ·
COc1ccc(/C=N/OCC(=O)N=Nc2c(O)[nH]c3ccc(Br)cc23)cc1 | – | – | – | –
Oc1ccc(C=Nc2ccc3ncccc3c2)c(O)c1 | 65.4 | – | – | –
CCOn1c(=O)c(-c2cccc(Br)c2)[n+]([O-])c2ccccc21 | – | · | · | ·
Cc1ccc2[nH]c(C(=O)N3CCN(c4cccc(Cl)c4)CC3)cc2c1 | – | · | · | ·
CCC(C)[C@H](NC(=O)[C@@H]1Cc2ccccc2CN1C(=O)OC(C)(C)C)C(=O)NCC1CCC(C(=O)O)CC1 (stereo not given in full) | – | – | – | ·
O=c1oc2c3c4c(cc2s1)CCCN4CCC3 | 77.6 | – | – | –
O=C(CN1C(=O)/C(=C/c2ccco2)SC1=S)Nc1ccc(C(=O)O)c(O)c1 | 71.8 | · | · | ·
O=C(O)CSc1cc(NS(=O)(=O)c2ccc(Cl)cc2)c2ccccc2c1O | 77.1 | · | · | ·
C/C(=N\OC(=O)c1ccccc1F)c1nccs1 | – | 3.4 | – | –
CCOc1ccc(NC(=S)Nc2cccc3ccccc23)cc1 | – | · | · | ·
O=C(O)c1ccccc1Nc1cccc(C(F)(F)F)c1 | – | – | 15 | –
